Measurements from the antibiotic and cytotoxicity screens of Wong et al. (2023).
The whole screen tested about 39,000 compounds, of which about 1,500 (3.8%) were called active. This is one part of a sample in which actives are shown more often than they occur.

What follows are compounds tested on HSkMC (human skeletal muscle cells) (assay: cytotoxicity call (relative viability < 0.9)). Conditions: 10 µM.

Compound | cytotoxicity call
C[C@H]1CN([C@@H](C)CO)C(=O)Cc2cc(NC(=O)c3ccncc3)ccc2O[C@H]1CN(C)Cc1ccc(-c2ccccc2)cc1 | inactive
Cc1noc(C)c1NC(=O)Nc1ccc2c(c1)C(=O)N([C@@H](C)CO)C[C@H](C)[C@@H](CN(C)C(=O)c1ccccc1)OCCCC[C@@H](C)O2 | inactive
COCCNC(=O)C[C@@H]1CC[C@@H](NS(=O)(=O)c2ccc(C)cc2)[C@H](CO)O1 | inactive
C=CCC[C@@H](Cc1ccc(F)cc1)C(=O)OC[C@H](Cc1c[nH]c2ccccc12)NC(=O)[C@H](CC=C)CC(=O)N(CCO)Cc1ccccc1 | inactive
COc1ccc(S(=O)(=O)Nc2cccc3c2O[C@H](CN(C)S(=O)(=O)c2cn(C)cn2)[C@@H](C)CN([C@@H](C)CO)C3=O)cc1 | inactive
Cn1nnc2c(N3CCC(O)CC3)ncnc21 | inactive
Cc1cc(CO)c(O)c(CO)c1 | inactive
CC[N+](CC)(CC)CCOc1ccc(/C=C/c2ccccc2)cc1 | inactive
C[C@H]1CN([C@@H](C)CO)C(=O)c2cccc(NC(=O)c3nc4ccccc4s3)c2O[C@@H]1CN(C)Cc1ccc(C(F)(F)F)cc1 | active
COc1ccc2c3c([nH]c2c1)[C@@H](CO)N(C[C@]13CCN(CC1)Cc1ccccc1OC)C(=O)Nc1ccc(cc1)F | inactive
Cc1c(CN2CCC(Nc3ncnc4sc(CC(F)(F)F)cc34)CC2)ccc2c1cc(C#N)n2Cc1cn[nH]c1 | active
O=C(C[C@@H]1CC[C@@H]2[C@H](COC[C@@H](O)CN2S(=O)(=O)c2cccc(Cl)c2)O1)NCc1ccncn1 | inactive
C[C@@H]1CN([C@@H](C)CO)S(=O)(=O)c2ccc(C#Cc3ccccc3F)cc2O[C@@H]1CN(C)C(=O)Cc1cccnc1 | inactive
CN(C)CCOc1c(Br)cc(/C=C/C(=O)NCCCOc2c(Br)cc(CCN(C)C)cc2Br)cc1Br | inactive
CCN1CCN(C2=C(NS(=O)(=O)c3ccc(Br)cc3)C(=O)c3ccccc3C2=O)CC1 | inactive
COc1ccc(O)c(N)c1 | inactive
COCC#Cc1ccc2c(c1)O[C@@H](CN(C)C(=O)COC)[C@@H](C)CN([C@H](C)CO)S2(=O)=O | inactive
Cc1noc(C)c1NC(=O)Nc1ccc2c(c1)C(=O)N([C@H](C)CO)C[C@@H](C)[C@H](CN(C)C(=O)Nc1ccc(C(F)(F)F)cc1)O2 | inactive
CNc1nc(OCC#N)nc(N2CCCCC2)n1 | inactive
Nc1nnc(CC(=O)O)[nH]1 | inactive

Compound | cytotoxicity call
O=C(/C=C/c1ccc(O)c(O)c1)O[C@]1(C(=O)O)C[C@@H](O)[C@H](O)[C@H](O)C1 | inactive
COc1ccc(S(=O)(=O)Nc2ccc3c(c2)C(=O)N([C@@H](C)CO)C[C@H](C)[C@H](CN(C)C(=O)NC2CCCCC2)OCCCC[C@H](C)O3)cc1 | inactive
Cc1noc(C)c1S(=O)(=O)Nc1cccc2c1O[C@@H](CN(C)C(=O)Nc1ccc3c(c1)OCO3)[C@@H](C)CN([C@@H](C)CO)C2=O | inactive
COC(=O)c1c2oc(c1C(=O)OC)C(=O)N[C@H](Cc1ccccc1)Cn1cc(nn1)[C@@H](Cc1ccccc1)NC(=O)N[C@H](COC(=O)NCCCCCC(=O)NO)CC2 | inactive
C[C@H](CO)N1C[C@H](C)[C@H](CN(C)Cc2ccccc2F)Oc2cc(C#CCN(C)C)ccc2S1(=O)=O | inactive
C[C@@H]1CN([C@@H](C)CO)C(=O)c2cc(NC(=O)Nc3cccc4ccccc34)ccc2O[C@@H](C)CCCCO[C@@H]1CN(C)C(=O)C1CCCCC1 | active
COc1ccc(S(=O)(=O)N(C)C[C@@H]2Oc3ccc(NC(=O)Nc4cccc(C(F)(F)F)c4)cc3CC(=O)N([C@@H](C)CO)C[C@@H]2C)cc1Cl | active
C[C@H](CO)N1C[C@H](C)[C@H](CN(C)C(=O)Nc2ccc(C(F)(F)F)cc2)Oc2c(NC(=O)Nc3ccc(C(F)(F)F)cc3)cccc2C1=O | active
COc1ccc([Si](C)(C)[C@H]2[C@H](CCn3cc(CCO)nn3)O[C@@]3(C(=O)N(Cc4cccc(N5C(=O)c6cccc7cccc5c67)c4)c4ccccc43)[C@@H]2C)cc1 | inactive
C[C@@H]1CCCCO[C@H](CN(C)Cc2ccc(C(F)(F)F)cc2)[C@H](C)CN([C@@H](C)CO)C(=O)c2cc(NC(=O)Nc3ccccc3)ccc2O1 | inactive
O=C(O)CCSC[C@@H]1O[C@H]2O[C@@H]3[C@@H](O)[C@H](O)[C@H](O[C@@H]4[C@@H](O)[C@H](O)[C@H](O[C@@H]5[C@@H](O)[C@H](O)[C@H](O[C@@H]6[C@@H](O)[C@H](O)[C@H](O[C@@H]7[C@@H](O)[C@H](O)[C@H](O[C@@H]8[C@@H](O)[C@H](O)[C@H](O[C@@H]9[C@@H](O)[C@H](O)[C@H](O[C@@H]1[C@@H](O)[C@@H]2O)O[C@H]9CSCCC(=O)O)O[C@H]8CSCCC(=O)O)O[C@H]7CSCCC(=O)O)O[C@H]6CSCCC(=O)O)O[C@H]5CSCCC(=O)O)O[C@H]4CSCCC(=O)O)O[C@H]3CSCCC(=O)O | inactive
COc1oc(C(=O)NC2CCCCC2)c(-c2ccc(Cl)cc2)c1S(=O)(=O)c1ccc2c(c1)OCCO2 | inactive
C[C@@H]1CN([C@H](C)CO)C(=O)c2cc(NC(=O)Nc3cccc4ccccc34)ccc2O[C@H]1CN(C)Cc1ccc(Oc2ccccc2)cc1 | inactive
C[C@@H]1CN([C@@H](C)CO)C(=O)c2cccc(NS(=O)(=O)c3cn(C)cn3)c2O[C@@H]1CN(C)S(=O)(=O)c1ccc(Cl)cc1 | inactive
C[C@@H]1CN([C@@H](C)CO)C(=O)c2cc(NC(=O)Nc3cccc4ccccc34)ccc2O[C@@H]1CN(C)Cc1ccc(Oc2ccccc2)cc1 | active
C[C@@H]1CCCCO[C@H](CN(C)C(=O)c2ccccc2)[C@H](C)CN([C@@H](C)CO)C(=O)c2cc(NS(=O)(=O)c3ccccc3)ccc2O1 | inactive
C[C@H]1CN([C@@H](C)CO)C(=O)c2cc(NS(=O)(=O)c3ccc(F)cc3)ccc2O[C@H]1CN(C)Cc1ccc(Oc2ccccc2)cc1 | inactive
Cc1ccc(S(=O)(=O)N(C)C[C@H]2Oc3ncc(Br)cc3C(=O)N([C@H](C)CO)C[C@H]2C)cc1 | inactive
Cc1noc(C)c1NC(=O)N(C)C[C@H]1Oc2ccc(NS(=O)(=O)c3cn(C)cn3)cc2CC(=O)N([C@H](C)CO)C[C@H]1C | inactive
